Source: PubChem BioAssay (EPA / NIEHS)
Active and inactive are the calls of the source. The calls were made as follows: active = hit-call score of the fitted dose curve at least 0.9, where 1 is the maximum; inactive = score below 0.9.

Assays:
[1] = read-out: Thrombomodulin, THBD (gene 7056); assay: BSK_CASM3C_Thrombomodulin: BioMAP Diversity Plus: CASM3C Assay for Thrombomodulin Biomarker Activity (AID 2283051); conditions: primary human coronary artery smooth muscle cells; actives raise or lower the signal;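 also: thrombomodulin protein level measured by ELISA 24 h after dosing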
[2] = read-out: Tissue Factor, F3 (gene 2152); assay: BSK_CASM3C_TissueFactor: BioMAP Diversity Plus: CASM3C Assay for Tissue Factor Biomarker Activity (AID 2283052); conditions: primary human coronary artery smooth muscle cells; actives raise or lower the signal;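 also: cell surface tissue factor protein level read by ELISA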
[3] = read-out: Interferon-gamma inducible Protein 10 (IP10), CXCL10 (gene 3627); assay: BSK_hDFCGF_IP10: BioMAP Diversity Plus: hDFCGF Assay for Interferon-gamma inducible Protein 10 (IP10) Biomarker Activity (AID 2283053); conditions: primary human foreskin fibroblasts; actives raise or lower the signal
How it was run: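 Primary human foreskin fibroblasts exposed to chemicals for 24 h. IP-10 measured by ELISA; changes fitted bidirectionally against DMSO baseline.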

[4] = read-out: Urokinase-type plasminogen activator receptor (uPAR), PLAUR (gene 5329); assay: BSK_CASM3C_uPAR: BioMAP Diversity Plus: CASM3C Assay for Urokinase-type plasminogen activator receptor (uPAR) Biomarker Activity (AID 2283054); conditions: primary human coronary artery smooth muscle cells; actives raise or lower the signal;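 also: cell-surface uPAR protein level quantified by ELISA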
[5] = read-out: Vascular cell adhesion molecule 1 (VCAM1), VCAM1 (gene 7412); assay: BSK_CASM3C_VCAM1: BioMAP Diversity Plus: CASM3C Assay for Vascular cell adhesion molecule 1 (VCAM1) Biomarker Activity (AID 2283055); conditions: primary human coronary artery smooth muscle cells; actives raise or lower the signal;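 also: VCAM-1 protein level quantified by ELISA on the cells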
[6] = read-out: Collagen III, COL3A1 (gene 1281); assay: BSK_hDFCGF_CollagenIII: BioMAP Diversity Plus: hDFCGF Assay for Collagen III Biomarker Activity (AID 2283056); conditions: primary human foreskin fibroblasts; actives raise or lower the signal
How it was run: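 hDFCGF primary human dermal fibroblasts; 24 h chemical exposure; collagen III by ELISA; bidirectional curve fit vs DMSO baseline (gain or loss of signal).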

[7] = read-out: Interleukin-8 (IL8), CXCL8 (gene 3576); assay: BSK_hDFCGF_IL8: BioMAP Diversity Plus: hDFCGF Assay for Interleukin-8 (IL8) Biomarker Activity (AID 2283058); conditions: primary human foreskin fibroblasts; actives raise or lower the signal
How it was run: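 ELISA read-out of IL-8 from primary human foreskin fibroblast cultures taken 24 h after dosing; values are bidirectional fits relative to DMSO vehicle.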

[8] = BSK_hDFCGF_Proliferation: Cell Proliferation Assessment in the BioMAP Diversity Plus: hDFCGF Assay (AID 2283059); conditions: primary human foreskin fibroblasts;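 also: curves fitted for both rise and fall of signal versus DMSO baseline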
How it was run: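 Primary human foreskin fibroblasts, sub-confluent; […]; 10% TCA fix, 0.1% SRB stain, A560 total protein. Gain/loss fitted bidirectionally vs DMSO control.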

[9] = read-out: Macrophage colony-stimulating factor (MCSF), CSF1 (gene 1435); assay: BSK_hDFCGF_MCSF: BioMAP Diversity Plus: hDFCGF Assay for Macrophage colony-stimulating factor (MCSF) Biomarker Activity (AID 2283060); conditions: primary human foreskin fibroblasts; actives raise or lower the signal
How it was run: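 ELISA read-out of M-CSF in human dermal foreskin fibroblast cultures, 24 h after chemical dosing; gain or loss of signal fitted bidirectionally relative to DMSO baseline.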

[10] = read-out: Epidermal growth factor receptor (EGFR), EGFR (gene 1956); assay: BSK_hDFCGF_EGFR: BioMAP Diversity Plus: hDFCGF Assay for Epidermal growth factor receptor (EGFR) Biomarker Activity (AID 2283057); conditions: primary human foreskin fibroblasts; actives raise or lower the signal
How it was run: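 Primary human foreskin fibroblasts (hDFCGF system), sampled 24 h after dosing; EGFR quantified by ELISA. Bidirectional fit relative to DMSO baseline; SRB total-protein staining in parallel cultures for cytotoxicity.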

Measured: AC50

CCOc1cccc(C2(N3CCN(c4ccccc4)CC3)CCC(C)CC2)c1 (centres undefined)
inactive: [1] | [2] | [3] | [4] | [5] | [6] | [7] | [8] | [9]

CO[C@@H]1[C@H](OC(=O)NC(=O)CCl)CC[C@]2(CO2)[C@H]1[C@@]1(C)O[C@@H]1CC=C(C)C
inactive: [1] | [2] | [4]
active: [3] 5.48 µM | [5] 6.2 µM | [6] 2.63 µM | [10] 9.51 µM | [7] 11.5 µM | [8] 2.28 µM | [9] 6.58 µM

c1ccc(NNc2ccccc2)cc1
inactive: [2] | [3] | [4] | [5] | [6] | [10] | [7] | [8] | [9]
active: [1] 15.9 µM

O=Cc1ccco1
inactive: [1] | [2] | [3] | [4] | [5] | [6] | [7] | [8] | [9]

CC(C)N(Cc1ccccc1)C(=O)C(C)(C)C
inactive: [1] | [2] | [3] | [4] | [5] | [6] | [10] | [7] | [8] | [9]

CC(C)(OOC(C)(C)c1ccccc1)c1ccccc1
active: [1] 32.1 µM | [2] 20 µM | [3] 37.9 µM | [6] 12.8 µM | [7] 36.2 µM | [8] 14.9 µM
inactive: [4] | [5] | [9]

CN(C)C(=O)Nc1ccc(Cl)cc1
inactive: [1] | [2] | [3] | [4] | [5] | [6] | [10] | [7] | [8] | [9]

Cc1cc(N=Nc2ccccc2C)ccc1N
active: [1] 10.7 µM | [3] 29.9 µM | [6] 20 µM | [8] 9.37 µM | [9] 28.3 µM
inactive: [2] | [4] | [5] | [7]

O=C(O)C1C2CCC(O2)C1C(=O)O (centres undefined)
active: [6] 24.3 µM | [8] 18.6 µM
inactive: [1] | [2] | [3] | [4] | [5] | [10] | [7] | [9]

CN(C)[C@@H]1C(=O)C(C(N)=O)=C(O)[C@@]2(O)C(=O)C3=C(O)c4c(O)cccc4[C@@](C)(O)[C@H]3C[C@@H]12
inactive: [1] | [2] | [3] | [4] | [5] | [6] | [7] | [9]
active: [8] 22.9 µM

CC(C)(C)C(O)(CCc1ccc(Cl)cc1)Cn1cncn1 (centres undefined)
inactive: [1] | [2] | [3] | [4] | [5] | [6] | [7] | [9]
active: [8] 0.299 µM

Cc1cccc(N)c1N
active: [1] 9.78 µM | [5] 13.8 µM | [9] 0.853 µM
inactive: [2] | [3] | [4] | [6] | [10] | [7] | [8]

Nc1ccc(Cl)cc1N
active: [1] 5.73 µM | [5] 3.97 µM | [8] 11.2 µM | [9] 6.73 µM
inactive: [2] | [3] | [4] | [6] | [7]

C1=Cc2cccc3cccc1c23
inactive: [1] | [2] | [3] | [4] | [5] | [6] | [7] | [8] | [9]

c1ccc2c(c1)-c1cccc3cccc-2c13
inactive: [1] | [2] | [3] | [4] | [5] | [10] | [7] | [9]
active: [6] 16.4 µM | [8] 23.7 µM

CCOC(=O)[C@]1(c2ccccc2)Oc2ccccc2[C@@H]1N
active: [3] 36.6 µM | [6] 31.9 µM | [7] 32.2 µM | [8] 17.8 µM | [9] 28.4 µM
inactive: [1] | [2] | [4] | [5]

C[N+](C)(C)CC1CO1 (centres undefined)
inactive: [1] | [2] | [3] | [4] | [5] | [6] | [7] | [8] | [9]

CCCSC(=O)N(CCC)CCC
inactive: [1] | [2] | [3] | [4] | [5] | [6] | [7] | [8] | [9]

O=C(Oc1ccc(Br)cc1)N1CCN2CCC1CC2
inactive: [1] | [2] | [3] | [4] | [5] | [6] | [7] | [8] | [9]

[Cl-].[Cl-].[Hg+2]
active: [1] 5.21 µM | [2] 32.6 µM | [3] 11.5 µM | [4] 34.4 µM | [5] 26.5 µM | [6] 11.6 µM | [7] 13.6 µM | [8] 4.83 µM | [9] 10.7 µM

CN(C)c1ccccc1
inactive: [1] | [2] | [3] | [4] | [5] | [6] | [7] | [8] | [9]

Clc1ccc(Cl)c(Cl)c1
inactive: [1] | [2] | [3] | [4] | [5] | [6] | [7] | [8] | [9]

Clc1ccc(C(c2ccc(Cl)cc2)C(Cl)(Cl)Cl)cc1
active: [1] 6.95 µM | [2] 33.2 µM | [3] 14.1 µM | [4] 20 µM | [5] 20 µM | [7] 27.3 µM | [8] 5.38 µM | [9] 10.9 µM
inactive: [10]

Oc1ccccc1Cl
inactive: [1] | [2] | [3] | [4] | [5] | [6] | [7] | [8] | [9]

Cc1ccc(N)cc1
inactive: [1] | [2] | [3] | [4] | [5] | [6] | [7] | [8] | [9]

ClCCOCCCl
inactive: [1] | [2] | [3] | [4] | [5] | [6] | [7] | [8] | [9]

Cn1cc(-c2ccccc2)c(=O)c(-c2cccc(C(F)(F)F)c2)c1
active: [4] 5.18 µM
inactive: [1] | [2] | [3] | [5] | [6] | [7] | [8] | [9]

CCC[CH2][Sn]([Cl])([CH2]CCC)[CH2]CCC
active: [1] 3.97 µM | [2] 0.148 µM | [3] 0.259 µM | [4] 0.406 µM | [5] 0.148 µM | [6] 0.316 µM | [7] 0.287 µM | [8] 0.148 µM | [9] 0.148 µM

COC(=O)c1ccccc1N
inactive: [1] | [2] | [3] | [4] | [5] | [6] | [7] | [8] | [9]

c1ccc2c(c1)oc1ccccc12
inactive: [1] | [2] | [3] | [4] | [5] | [6] | [7] | [8] | [9]

CCN(CC)N=O
inactive: [1] | [2] | [3] | [4] | [5] | [6] | [7] | [8] | [9]

CCCCCOC(=O)c1ccccc1C(=O)OCCCCC
inactive: [2] | [3] | [4] | [5] | [7] | [8]
active: [1] 15.6 µM | [6] 3.97 µM | [9] 9.05 µM

Nc1ccc(Oc2ccc(N)cc2)cc1
active: [8] 4.11 µM
inactive: [1] | [2] | [3] | [4] | [5] | [6] | [7] | [9]

OCCOCCO
inactive: [1] | [2] | [3] | [4] | [5] | [6] | [7] | [8] | [9]

Clc1ccc(C(c2ccc(Cl)cc2)C(Cl)Cl)cc1
inactive: [5]
active: [1] 24.1 µM | [2] 26.4 µM | [3] 9.7 µM | [4] 36.7 µM | [6] 5.06 µM | [7] 12.2 µM | [8] 11.9 µM | [9] 7.94 µM

C=CCc1ccc2c(c1)OCO2
inactive: [1] | [2] | [3] | [4] | [5] | [6] | [7] | [8] | [9]

OCCCBr
inactive: [1] | [2] | [3] | [4] | [5] | [6] | [7] | [8] | [9]

CC(C)(O)c1cnn2c(-c3ccc(F)c(-c4c(F)cccc4C#N)c3)cnc2n1
inactive: [1] | [2] | [3] | [4] | [5] | [7] | [8] | [9]
active: [6] 5.96 µM

CS(=O)(=O)NC(=O)c1cc(Oc2ccc(C(F)(F)F)cc2Cl)ccc1[N+](=O)[O-]
inactive: [1] | [3] | [4] | [5] | [6] | [10] | [7] | [8] | [9]

O=C(N[C@H](c1ccccc1)[C@@H]1CN2CCC1CC2)c1c(Cl)ccc(C(F)(F)F)c1Cl
inactive: [1] | [2] | [4] | [5] | [6] | [7] | [9]
active: [3] 16.3 µM | [8] 26.5 µM

c1ccc(C2CO2)cc1 (centres undefined)
inactive: [1] | [2] | [3] | [4] | [5] | [6] | [7] | [8] | [9]

CCCCOC(=O)c1ccccc1C(=O)OCc1ccccc1
active: [1] 20 µM | [6] 13 µM | [9] 11.8 µM
inactive: [2] | [3] | [4] | [5] | [7] | [8]

Nc1ccc([N+](=O)[O-])cc1
inactive: [1] | [2] | [3] | [4] | [5] | [6] | [7] | [9]
active: [8] 20 µM
